Screening results (PubChem BioAssay)
The list is not random: actives were taken first. Their share in the collection is about 2%.
GC-A act = GC-A (human) enzyme activation. P16066. HEK293 GC-A cells, cGMP TR-FRET, EC30 ANP; 0% at EC30 ANP, 100% saturating ANP. activation, % at 10 µM. 370,000 tested, 0.14% active; in the data active = activation above about 40%
ADAM10 inh = inhibits human ADAM10; recombinant ADAM10, EDANS/DABCYL FRET peptide cleavage, 3 h; AID 720582; 370,000 tested, 0.62% active; inhibition, % at 7 µM;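 active = inhibition above a per-campaign cutoff equal to the mean of compounds falling between control-based bounds plus 3 SD, cut at about 20% in these data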;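 note: 0% = DMSO wells while the 100% control is not disclosed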
FAS-TE inh = blocks the thioesterase domain of human fatty acid synthase | P49327 | recombinant FAS-TE, OMFH fluorogenic substrate, fluorescence endpoint | inhibition, % at 15 µM | 360,000 tested, 0.67% active | AID 602261;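 active = compounds whose normalised, plate-corrected inhibition of enzyme fluorescence in the single-dose primary screen is 50% or more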;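 note: 0% = DMSO with enzyme and 100% = substrate without enzyme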
ADAM17 inh = ADAM17 inhibition, QFRET primary screen. recombinant ADAM17, EDANS/DABCYL FRET peptide cleavage. 370,000 tested, 0.83% active. inhibition, % at 6.95 µM;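 active = inhibition above the mean of compounds lying between control limits plus 3 SD, set per campaign, cut at about 8.5% in these data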;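 note: 0% = DMSO-only wells as the low control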
GC-B act = GC-B (human) receptor activation; 370,000 tested, 0.11% active; activation, % at 10 µM; AID 1920062; HEK293-GC-B cells, CNP EC30, cGMP TR-FRET; 0% at EC30 CNP, 100% saturating CNP; P20594;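 active = activation at 10 µM reaching about 35% in either raw or pattern-adjusted values, limit read from the data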
FAS-TE inh conf = confirmation of human fatty acid synthase thioesterase inhibitors; shares compounds with FAS-TE inh; 2,300 tested, 45% active; recombinant FAS-TE, OMFH fluorogenic substrate, fluorescence; AID 624325; inhibition, % at 15 µM;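 active = compounds inhibiting the enzyme by at least 50% at 15 µM in any one of the replicates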;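 note: 0% = enzyme with DMSO only and 100% = wells lacking enzyme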
The depositor's hits bear a star; nt = no result given.

SMILES	GC-A act	ADAM10 inh	FAS-TE inh	ADAM17 inh	GC-B act	FAS-TE inh conf
COC(=O)C[C@@H]1CC[C@H]2[C@H](COc3ccc(NC(=O)Nc4ccc(C#N)cc4)cc3C(=O)N2C)O1	-0.8	-8.0	nt	-4.9	4.3	nt
CCCCCN1CCCCC(NC(=O)c2ccc(F)cc2)C1=O (centres undefined)	6.1	0.0	nt	-1.6	3.5	nt
CCOC(=O)C1=NOC(C(C)=O)(C(=O)N2CCOCC2)C1 (centres undefined)	-1.6	-3.7	nt	-2.9	-0.8	nt
O=C(Cn1ccccc1=S)c1ccc(Cl)c(Cl)c1	2.4	-0.2	7.2	-4.0	11.3	nt
COC(=O)[C@]12C[C@H](CC(=O)NCc3cccc4ccccc34)C(=O)N(Cc3cccc4ccccc34)C1=C[C@H](C(C)C)O[C@@H]2C1CC1	-4.9	13.3	nt	7.2	1.8	nt
CCN(CC(O)Cn1c2ccccc2c2ccccc21)S(=O)(=O)c1ccc(F)cc1 (centres undefined)	-12.5	17.6	13.8	7.4	-7.6	nt
CC(C)CNC(=O)C1CSCCS(=O)(=O)N1Cc1ccccc1 (centres undefined)	1.5	-2.2	nt	-3.1	-3.0	nt
O=C(NCCOc1ccccc1)c1cc([N+](=O)[O-])ccc1N1CCOCC1	1.0	-9.1	57.0*	0.0	3.7	29.5
CCOC(=O)[C@]12CCCC=C1N(CCc1ccc(Cl)cc1)C(=O)[C@@H]2CC(=O)NCCC(C)C	0.3	11.2	nt	3.4	4.7	nt
COc1ccc(NS(=O)(=O)c2cccc(C(=O)O)c2)cc1	-3.4	3.1	-12.2	1.4	1.8	nt
O=C(NCCCc1ccccc1)c1ccc([N+](=O)[O-])cc1Cl	3.5	-1.7	83.7*	-4.6	2.7	87.6*
CC(=O)c1cccc2c1OC(C)C(=O)N2Cc1ccc(Cl)cc1 (centres undefined)	-3.5	-27.3	57.4*	-8.7	2.1	62.3*
Cc1ccc(C(=O)NCCc2cccc(Cl)c2)cc1[N+](=O)[O-]	31.4	4.6	51.5*	2.0	31.7	31.7
COc1ccc(CN2C(=O)C(C)Oc3ccccc32)cc1 (centres undefined)	-3.1	-1.7	9.6	-0.1	-4.5	nt
COC(=O)C1CCN(C(=O)C2CC(=O)N(c3ccc(OC)cc3)C2c2ccc(OC)cc2)CC1 (centres undefined)	-1.6	2.2	nt	0.2	-8.9	nt
COC(=O)[C@]12CCCCC=C1N(Cc1ccc(OC)cc1)C(=O)[C@@H]2CC(=O)NCCC(C)C	-2.6	4.5	nt	1.1	5.6	nt
S=C(SCc1cc(Cl)cc2c1OCOC2)N1CCSCC1	1.8	-2.0	nt	-5.1	0.4	nt
COc1ccc(C2C(C(C)=O)=C(O)C(=O)N2CCO)c(OC)c1 (centres undefined)	3.9	-3.4	-3.4	-1.5	5.5	nt
COc1ccc(-c2nn(-c3ccccc3)cc2/C=N/NC(=S)NC(C)C)cc1OC	30.8	-0.9	55.6*	2.0	41.9*	14.8
Cc1ccc(C)c(C(=O)COC(=O)c2cc([N+](=O)[O-])ccc2N2CCOCC2)c1	-2.2	-3.7	45.7	-2.7	-0.6	nt
COc1cccc(NC(=O)COC(=O)C2CCN(S(=O)(=O)c3cccs3)CC2)c1	0.5	6.5	0.3	2.6	-3.7	nt
O=C(O)c1cc(NN=Nc2ccc(Br)cc2)cc([N+](=O)[O-])c1	43.1*	-3.0	69.0*	-2.8	-10.2	74.8*
C=CCN1C(=O)[C@@H](CC(=O)NCCc2ccccc2OC)[C@]2(C(=O)OCC)CCCCC/C=C/12	0.7	-10.1	nt	-3.2	4.5	nt
O=C(Oc1ccccc1C(=O)Nc1ccccc1)c1ccc(Br)c([N+](=O)[O-])c1	4.0	-81.4	78.4*	-24.1	-3.0	76.1*
CCCCCCCCN1C(=O)[C@@H](CC(=O)NCC23CC4CC(CC(C4)C2)C3)C[C@@]2(C(=O)OC)C1=C[C@H](C(C)C)O[C@@H]2C1CC1	1.6	-10.2	nt	-7.4	3.0	nt
SMILES	GC-A act	ADAM10 inh	FAS-TE inh	ADAM17 inh	GC-B act	FAS-TE inh conf
CN(C)S(=O)(=O)c1ccc(-c2csc(-c3cccnc3)n2)cc1	-5.6	-8.2	75.3*	-4.3	-2.7	78.4*
Cc1ccc(S(=O)(=O)Nc2cccc(-c3ccc4nncn4n3)c2)cc1	-9.2	-0.5	54.2*	0.5	-10.7	51.1*
CS(=O)(=O)c1ccc(-c2csc(-c3cccnc3)n2)cc1	-1.7	-10.9	58.3*	-4.6	4.5	50.2*
Cc1cc(C)c(C#N)c(N2CCN(CCOc3ccc(Cl)cc3)CC2)n1	2.4	-2.4	50.1*	-0.6	-0.3	33.4
O=C(Nc1ccccc1Cc1ccccc1)c1oc2ccccc2c1COc1ccccc1	2.8	4.5	22.5	0.0	4.6	nt
C=CCn1c(O)c(N=NC(=S)Nc2ccccc2F)c2cc(S(=O)(=O)N3CCOCC3)ccc21	-4.8	7.5	58.7*	8.2	-6.7	16.3
O=C(Nc1ccc(Cl)cc1)N1CCCN(c2ccc(C(F)(F)F)cc2[N+](=O)[O-])CC1	-17.0	2.5	54.5*	3.2	-12.4	20.9
C=CCN1C(=O)[C@@H](CC(=O)N2CCN(C(=O)c3ccco3)CC2)[C@]2(C(=O)OCC)CCCCC/C=C/12	1.2	-0.6	nt	1.6	3.2	nt
COc1ccc([C@H]2CC(=O)C=C(c3ccc(Cl)c(C(F)(F)F)c3)C2)cc1	0.4	5.4	53.8*	2.6	3.0	-1.1
COCc1cc(C)nc(SCC[N+](C)(C)CC(=O)Nc2ccccc2)c1C#N	10.5	3.8	52.9*	-2.5	3.5	62.7*
c1nc(NCC2CCCOC2)c2cc(-c3ccc4c(c3)OCO4)ccc2n1 (centres undefined)	-0.8	-68.0	nt	-26.9	-8.6	nt
COc1cc(S(=O)(=O)Nc2ccc(C)cc2)ccc1N=Cc1c(C)[nH]n(-c2ccc(C)cc2)c1=O	2.4	2.5	77.2*	2.8	-0.8	11.3
COC(=O)C1CN(Cc2ccccc2)CCS(=O)(=O)N1Cc1ccc(F)cc1 (centres undefined)	-1.7	4.1	nt	1.7	-3.6	nt
Cc1ccc(S(=O)(=O)N(CC(=O)Nc2ccccc2-c2ccccc2)c2ccc(C)cc2C)cc1	-4.6	9.7	35.0	4.8	-5.0	nt
C=CCN=C1NC(c2ccccc2C(F)(F)F)C(C(=O)OC)=C(C)N1Cc1ccccc1C(F)(F)F (centres undefined)	-8.2	-1.6	nt	-0.1	-5.2	nt
